# PLK1 PBD inh: blocks phosphopeptide binding to human PLK1 polo-box domain | Plk1 PBD binding of FITC phosphopeptide, fluorescence polarization | AID 720504 | Potency, µM, for the others: max response, negative = inhibition, usual class: inhibitors | 360,000 tested, 2.8% active | P53350; also: series mostly up to about 57 µM; nearly all actives have a fitted effect of over 65% in size
# Target sequence (P53350 whole entry, looked up, the tested form may be a part): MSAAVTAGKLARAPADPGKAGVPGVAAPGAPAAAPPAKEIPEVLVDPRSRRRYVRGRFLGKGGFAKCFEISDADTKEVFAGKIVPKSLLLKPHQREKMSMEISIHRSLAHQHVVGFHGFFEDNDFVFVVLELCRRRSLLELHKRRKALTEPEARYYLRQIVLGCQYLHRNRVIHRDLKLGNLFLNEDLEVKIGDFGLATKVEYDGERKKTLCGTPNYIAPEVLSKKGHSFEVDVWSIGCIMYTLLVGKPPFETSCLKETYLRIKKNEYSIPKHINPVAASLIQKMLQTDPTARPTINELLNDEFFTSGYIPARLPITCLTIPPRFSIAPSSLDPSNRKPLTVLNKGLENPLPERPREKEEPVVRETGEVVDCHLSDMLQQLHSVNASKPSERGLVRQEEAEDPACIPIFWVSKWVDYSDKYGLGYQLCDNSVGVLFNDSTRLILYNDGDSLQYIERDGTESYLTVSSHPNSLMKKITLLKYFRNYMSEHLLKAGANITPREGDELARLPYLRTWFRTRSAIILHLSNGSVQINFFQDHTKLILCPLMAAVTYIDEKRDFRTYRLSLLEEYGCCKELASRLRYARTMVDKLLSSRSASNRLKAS
# RORg inh: blocks mouse ROR gamma transcriptional activity. Drosophila S2 Gal4-RORgamma UAS-luciferase reporter, 20 h. Potency, µM (doses to about 53.6 µM), for the others: at the top dose activity change, negative = inhibition, usual class: inhibitors. 310,000 tested, 5.4% active. AID 2551; also: nearly all actives have a fitted effect of over 60% in size
#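 Schneider cells (Drosophila), stable Gal4 DBD–ROR gamma + UAS-luc; 1 hr cmpd preincubation; Cu2+ induction 700 uM final; 20 hr ambient; luminescence.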
# Sfp inh: inhibitors of Bacillus subtilis Sfp phosphopantetheinyl transferase; Potency, µM, for inactives: largest response in the series, negative = inhibition, most hits filed as inhibitors; Q9F4F7; 310,000 tested, 3.5% active; Biochemical Sfp PPTase activity, qHTS;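 also: the enzyme is Sfp with the accession as filed and its product quenches rhodamine fluorescence; 0% = enzyme reaction without inhibitor and -100% = no enzyme wells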
#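 Fluorescence-quenching assay: 15 nM Sfp-PPTase preincubated 15 min at room temperature with compound, then 5 uM rhodamine-CoA and 12.5 uM BHQ-2-labelled YbbR peptide added. Fluorescence (ex 525/em 598 nm) read at start and after 30 min; difference gives rate.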
# VP16 counter: counter-screen for ROR gamma inhibitors: Gal4-VP16 reporter. 310,000 tested, 3.5% active. AID 2546. Potency, µM (titrated, usually from 53.6 µM), inactives show at the top dose activity, negative = inhibition, hits mostly inhibitors. Drosophila S2 Gal4-VP16 UAS-luciferase, luminescence, 20 h;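 also: Gal4-VP16 expression switched on by copper sulfate through the metallothionein promoter; nearly all actives have a fitted effect of over 50% in size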
# ALDH1A1 block: blocks purified human ALDH1A1 activity. Purified ALDH1A1, NADH fluorescence, propionaldehyde substrate. Potency, µM (titrated, usually from 75.3 µM), for the others: at the highest dose activity, negative = inhibition, usual class: inhibitors. P00352. 220,000 tested, 7.3% active; active = well fitted inhibition curve with a large enough effect, not every such curve was filed as active; inconclusive = small, poorly fitted or top-dose-only effect, or another doubt; inactive = no such curve, though single readings can be large or run the other way;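 also: plate controls were no enzyme wells and a reference inhibitor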
# Active calls of the source: *; ? = inconclusive; nt = no result given; ! = a repeat was not active; [ ] = remark or other dose. Most compounds without a hit are left out; they make up all but 12% or so of the library. Unless noted, calls follow the shape of the dose curve; as a rule, active = well fitted curve in the direction sought with a large enough effect; inconclusive = small, poorly fitted or top-dose-only effect, or another doubt; inactive = no such curve, though single readings can be large; an effect the other way counts as inactive or inconclusive. Unless noted, % is scaled to controls: 0 for no effect and ±100 for the full control effect; potency is read from the fitted curve at half-maximal effect.
SMILES,PLK1 PBD inh,RORg inh,Sfp inh,VP16 counter,ALDH1A1 block
CCCn1c(C2CCCN2c2nc(-c3cccc(Br)c3)cs2)nc2ccccc21 (centres undefined),-4%,2.5µM*,-17%,?,nt
CCCn1c2ccc(C)cc2c2n[nH]c(=S)nc21,27µM*,1.8µM*,40µM*,3.5µM*,nt
Cc1cccc(-n2ncc3c(NNC(=O)c4ccco4)ncnc32)c1,1%,7.1µM*,6%,7.9µM*,nt
COc1ccc(C(=O)N/C(N)=N/c2nc3ccccc3o2)cc1,-10%,8.9µM*,-1%,?,-7%
CCOCCCNS(=O)(=O)c1cc(Br)cc2c1N(C(=O)C1CC1)CC2,-1%,19%,18%,1%,10µM*
O=C(Nc1ccc(N=Nc2ccccc2)cc1)c1cccc(Cl)c1,-5%,-32%,6%,?,12%
CN(C)c1cc(Cl)c2nonc2c1N,-18%,0%,89µM*,-10%,nt
COc1ccc(C2C=C3CNS(=O)(=O)C3CC2OC(=O)c2cccc(C)c2)cc1 (centres undefined),nt,12%,9%,-11%,nt
O=C(O)CCN1C(=O)CC(N2C(=O)/C(=C/c3ccc(Cl)cc3)SC2=S)C1=O (centres undefined),24µM*,?,0%,15%,-7%
Cc1ccn2c(NCc3ccccc3)c(-c3cccs3)nc2c1,-7%,14µM*,-21%,?,?
Cn1cc(CN2CCC(C(O)c3cccs3)CC2)c(-c2ccccc2F)n1 (centres undefined),-4%,20%,20%,2%,nt
Cc1nn(-c2ccc(NC(=O)c3ccncc3)cc2)c(C)c1Cl,-8%,?,0%,7.9µM*,nt
O=C(/C=C/C(=O)N1CCc2ccccc2C1)N1CCc2ccccc2C1,-6%,?,10%,20µM*,nt
Cc1cc(OCc2nc(N)nc(N)c2-c2ccc(Cl)c(Cl)c2)ccc1[N+](=O)[O-],-3%,nt,nt,nt,0%[13.5 µM]
CC(C)CCn1c(O)c(N=NC(=O)c2ccco2)c2ccccc21,-13%,-22%,?,-17%,2%
O=C1CC(c2ccco2)CC(O)=C1C=NCCN1CCNCC1 (centres undefined),-17%,-2%,-6%,-10%,13µM*
N#Cc1ccc(NC(=O)Cn2c3[n+](c4ccc(C(F)(F)F)cc42)CCCCC3)cc1,24µM*,2%,-15%,9%,-19%
S=C(NCc1ccco1)Nc1ccc(Cl)cc1,-7%,11µM*,-1%,?,?
COc1ccc(CCNC(=O)CSc2nnnn2C)cc1OC,2%,4%,11%,-6%,6%
Cc1c(NC=C(C#N)C#N)c(=O)n(-c2ccccc2)n1C,-1%,-16%,3%,2%,3%
COc1coc(C(O)C[N+](=O)[O-])cc1=O (centres undefined),-7%,0%,32µM*,1%,?
CCCCCCCCCCCCCC[C@@H](O)[C@@H](O)[C@H](CO)NC(C)=O,nt,5%,?,-3%,nt
CCOC(=O)NC1(NC(C)C)Oc2ccccc2O1,?,-36%,?,2%,?
CSc1ccc(C(=O)C2CCCN(C(=O)c3csc(C(C)=O)c3)C2)cc1 (centres undefined),-21%,5%,12%,-7%,2µM*
CC1CCC2(CC1)NC(=O)N(CC(=O)c1cn(CCC#N)c3ccccc13)C2=O (centres undefined),0%,10%,13%,-17%,7.1µM*
SMILES,PLK1 PBD inh,RORg inh,Sfp inh,VP16 counter,ALDH1A1 block
COc1cccc(N/C=C/C(=O)c2ccc(C)cc2)c1,-10%,?,-4%,?,nt
COc1cc(OC)c(OC)cc1CN1CCN(Cc2ccc(SC)cc2)CC1,-9%,-11%,?,2%,?
Cc1cc(C)c2nc(N3CCC(C(=O)NCCCN4CC(C)CC(C)C4)CC3)sc2c1 (centres undefined),1%,-16%,11%,-4%,3%
CCC/C=C/c1ccc(CN2C(CC(C)C)C(=O)N(Cc3cn(CC4CCCCC4)nn3)CCS2(=O)=O)cc1 (centres undefined),-7%,nt,nt,nt,nt
CC12CCC(=O)N1C(C(=O)Nc1nc3c(F)cc(F)cc3s1)CS2 (centres undefined),-23%,-31%,-3%,3.5µM*,nt
COc1ccc(N(CC(=O)N2CCOCC2)S(C)(=O)=O)c(OC)c1,21µM*,-40%,12%,-4%,nt
CC(=O)c1ccc(NS(=O)(=O)c2ccc(N)cc2)cc1,30µM*,-29%,12%,?,8%
COC(=O)Nc1ccc([N+](=O)[O-])cc1OC,-2%,?,15%,13%,-3%
CC(C)CCOc1ccc(C(=O)CCNC(C)C(=O)O)cc1 (centres undefined),nt,-2%[0.365 µM],-10%,nt,0.13µM*
COc1ccc(Br)cc1/C=N/NC(=O)c1ccco1,-16%,-44%,14%,-2%,4%
Cc1cc(O)ccc1Nc1cc(-c2cccc(N)c2)ncn1,-4%,nt,nt,nt,nt
CC(C)(N=NC(C)(C)C(=N)N)C(=N)N,nt,-11%,-8%,-14%,32µM*!
CC1=Nc2ccccc2/C1=C/c1sc(=N)n(-c2nccs2)c1O,-24%,0.63µM*,-13%,0.79µM*,?
Cc1nc2ccc(NC(=O)c3cc([N+](=O)[O-])cc([N+](=O)[O-])c3Cl)cc2s1,2.7µM*,?,?,3.2µM*,?
CCOC(=O)C1CCN(C(=O)CC(NS(=O)(=O)c2ccc(OC)cc2)C(C)C)CC1 (centres undefined),3.8µM*,-35%,-8%,-1%,-11%
OC(Cc1cccc(Br)c1)c1ncc(-c2cccc(C(F)(F)F)c2)[nH]1 (centres undefined),10%,nt,nt,nt,nt
CC(C)NS(=O)(=O)c1ccc(CCC(=O)NCc2cccnc2)cc1,-1%,9%,3%,-2%,9%
CCc1nnc(NS(=O)(=O)c2ccc(NC(=S)NC(=O)/C=C/c3ccc(OC)cc3)cc2)s1,27µM*,19%,79µM*,1%,2.5µM*
COc1cc(/C=N/S(=O)(=O)CCc2ccccc2)ccc1O,-5%,1%,27%,3%,28µM*
CN1C(=O)SC(Nc2ccccc2)C1=O (centres undefined),-7%,-3%,13%,-2%,32µM*
CC(=O)c1c(C)nc2ccccc2c1N,2%,0%,18%,13%,-2%
c1ccc2c(c1)Cc1cc3cc4c(cc3nc1-2)OCO4,nt,2.2µM*,-17%,2.2µM*,?
Cc1ccc(NC(=O)/C=C\C(=O)NCC(=O)O)cc1,0%,9%,71µM*,1%[10 µM],28µM*
COC(=O)c1ccc(Oc2cc(C)nc(SC)n2)cc1,12µM*,-27%,10%,-1%,9%
Cc1ccc(CNC(=O)C2c3ccccc3C(=O)N3CCc4ccccc4C23)o1 (centres undefined),-16%,-1%,14µM*,-7%,25µM*
CCn1c(C(C#N)/C(=N\S(=O)(=O)c2cccs2)c2ccccc2)nc2ccccc21 (centres undefined),-13%,-138%,2%,?,10µM*
CC(=O)O[C@H]1CC[C@@]2(C)C(=CC[C@@H]3[C@@H]4CC[C@H](c5cc(C(F)(F)F)n(C(C)=O)n5)[C@]4(C)CC[C@@H]32)C1,nt,nt,nt,nt,4%[13.5 µM]
COC(=O)[C@@]12C[C@@H](CC(=O)N3CCC(c4ccccc4)CC3)C(=O)N(Cc3ccco3)C1=CCC(C)(C)C2,-17%,nt,nt,nt,nt
CN(CCCNC(=O)c1ccccc1F)CCCNC(=O)c1ccccc1F,-4%,?,18%,0%,nt
